Results filed as inconclusive are left out. A number with no mark means an inactive call. The source made the active and inactive calls. The call rests on the fitted dose curve; in most records, active means well fitted curve in the direction sought with a large enough effect; inconclusive means small, poorly fitted or top-dose-only effect, or another doubt; inactive means no such curve, though single readings can be large; an effect the other way counts as inactive or inconclusive.

The test system of one assay is MCC-13. As to the kind of experiment: qHTS assay to identify novel small-molecules to repurpose for Merkel cell carcinoma treatment (AID 1296009). Further: nearly all actives have a fitted effect of over 60% in size. Further: potency means the concentration at half of the fitted maximal effect. The conditions noted are these: MCC and control cell lines, CellTiter-Glo viability, 72 h; series mostly up to 46 µM. The method in brief: (§1)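 Luminescence from CellTiter-Glo, read 10 min after addition at room temperature, reported viability following a 72 hr, 37 degree celsius treatment with NPC or MIPE compounds in titration; values normalized to plate controls.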
(In qHTS, concentration-response curves come from the screen itself.)

Another assay relates to MCC-26. The assay is described as above. The conditions noted are these: MCC and control cell lines, CellTiter-Glo viability, 72 h; series mostly up to 46 µM. In short, it runs like this:
as §1

The next assay relates to MKL-1. The description is as above. As to conditions: MCC and control cell lines, CellTiter-Glo viability, 72 h; series mostly up to 46 µM. The method in brief:
as §1
Background: In ATP-based viability assays light output follows the ATP content of the culture.

A further assay relates to MKL-2. The description is as above. As to conditions: MCC and control cell lines, CellTiter-Glo viability, 72 h; series mostly up to 46 µM. In short, it runs like this: as §1
The next assay concerns WaGa. The description is as above. The conditions noted are these: MCC and control cell lines, CellTiter-Glo viability, 72 h; series mostly up to 46 µM. The method in brief: as §1
In the next assay the test system is C33A. In words: Primary qHTS to identify gynecologic anti-cancer compounds using libraries of approved drugs and bioactive compounds (AID 1345084). Further: nearly all actives have a fitted effect of over 55% in size. The conditions noted are these: Gynecologic cancer cell panel viability, ATPlite luminescence, 48 h; series mostly up to 57.5 µM. In short, it runs like this:
(§2)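 48 h compound exposure at 37 C, 5% CO2; five-point qHTS. ATPlite luminescence readout of cell ATP.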

The test system of a further assay is CAOV3. The description is as above. The conditions noted are these: Gynecologic cancer cell panel viability, ATPlite luminescence, 48 h; series mostly up to 57.5 µM. In short, it runs like this:
as §2

The next assay concerns CASKI. The description is as above. As to conditions: Gynecologic cancer cell panel viability, ATPlite luminescence, 48 h; series mostly up to 57.5 µM. The method in brief:
as §2

For another assay, the system named is Es-2. Described as above. As to conditions: Gynecologic cancer cell panel viability, ATPlite luminescence, 48 h; series mostly up to 57.5 µM. The method in brief:
as §2

The next assay has as its system HeLa. The description is as above. The conditions noted are these: Gynecologic cancer cell panel viability, ATPlite luminescence, 48 h; series mostly up to 57.5 µM. In short, it runs like this:
as §2

A further assay relates to Hek293T. The assay is described as above. The conditions noted are these: Gynecologic cancer cell panel viability, ATPlite luminescence, 48 h, control line for the selectivity index; series mostly up to 57.5 µM. In short, it runs like this:
as §2

The next assay has as its system JEG-3. The description is as above. As to conditions: Gynecologic cancer cell panel viability, ATPlite luminescence, 48 h; series mostly up to 57.5 µM. The method in brief:
as §2

A further assay has as its system PA-1. Described as above. As to conditions: Gynecologic cancer cell panel viability, ATPlite luminescence, 48 h; series mostly up to 57.5 µM. The method in brief: as §2
The subject of the next assay is SKOV3. The description is as above. The conditions noted are these: Gynecologic cancer cell panel viability, ATPlite luminescence, 48 h; series mostly up to 57.5 µM. The method in brief:
as §2

A further assay has as its system Tov-21-G. Described as above. The conditions noted are these: Gynecologic cancer cell panel viability, ATPlite luminescence, 48 h; series mostly up to 57.5 µM. The method in brief:
as §2

For a further assay, the system named is Tov112D. Described as above. The conditions noted are these: Gynecologic cancer cell panel viability, ATPlite luminescence, 48 h; series mostly up to 57.5 µM. In short, it runs like this: as §2
The nature of assay [1]: Drug repurposing screens with cells derived from glioblastoma tumor samples (AID 1345199). Further: nearly all actives have a fitted effect of over 40% in size. Further: potency means the concentration at half of the fitted maximal effect. As to conditions: GBM patient neurospheres viability, ATP luminescence, 48 h. The method in brief: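 Primary testing used CD133+ neurospheres from four GBM patients, seven concentrations, 48 h exposure and ATP-based viability; confirmation added three slower-growing patient lines.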

The test system of the next assay is UISO. In words: qHTS assay to identify novel small-molecules to repurpose for Merkel cell carcinoma treatment (AID 1296009). Further: nearly all actives have a fitted effect of over 60% in size. Further: potency means the concentration at half of the fitted maximal effect. The conditions noted are these: MCC and control cell lines, CellTiter-Glo viability, 72 h; series mostly up to 46 µM. The method in brief: as §1
In another assay the test system is OV90. In words: Primary qHTS to identify gynecologic anti-cancer compounds using libraries of approved drugs and bioactive compounds (AID 1345084). Further: nearly all actives have a fitted effect of over 55% in size. The conditions noted are these: Gynecologic cancer cell panel viability, ATPlite luminescence, 48 h; series mostly up to 57.5 µM. The method in brief: as §2
Where [2] appears, read: at 45.9 µM (top of the series), tumour line B.
Setting [3] is: at 45.9 µM (top of the series), tumour line D.
On the % scale 0 is the no-effect control and ±100 the full control effect.

Consider `CCN(CC)CCc1c[nH]c2ccccc12`, for which the compound was classed as inactive in the assay with MCC-13, in the assay with CAOV3, in the assay on CASKI, with Hek293T, with JEG-3 and with SKOV3. Also, the Potency entry in the assay on MCC-26, with MKL-1, with MKL-2, with WaGa, with C33A and with Es-2 was “inactive” throughout. The Potency result with HeLa, with PA-1, with Tov-21-G and with Tov112D was “inactive” each time. Also, the activity, negative = cell killing in [1] (at 108 µM (top of the series), tumour line B) was -10.6%; in [1] (at 108 µM (top of the series), tumour line D), -16.4%. For the same compound, the Potency in assay [1] (tumour line A) is 63.1 µM (active).
Consider `CCCN(CCC)C(=O)Cc1c(-c2ccc(Cl)cc2)nc2ccc(Cl)cn12`, for which the compound was called inactive in the assay with MCC-13, in the assay with CAOV3, with CASKI, with Hek293T, in the assay with JEG-3 and in the assay with SKOV3. Moreover, the Potency entry in the assay with MCC-26, with MKL-1, with MKL-2, with UISO, in the assay with WaGa and in the assay on C33A was “inactive” in each case. The Potency entry in the assay with Es-2, in the assay with HeLa, in the assay with Tov-21-G and in the assay on Tov112D was “inactive” throughout. In [1] (setting [2]), the activity, negative = cell killing was -4.08%. For the same compound, the Potency in [1] (tumour line A) was 10 µM (active).
As for `CC(C)c1c(CN(C)C(C)Cc2ccccc2)n(C)n(-c2ccccc2)c1=O` (stereo not given), the result in the assay on MCC-13, in the assay with CAOV3, with CASKI, in the assay with Hek293T, in the assay on JEG-3 and in the assay on SKOV3 was inactive. For the same compound, the Potency result in the assay on MCC-26, with MKL-1, in the assay with MKL-2, in the assay on UISO, with WaGa and in the assay with C33A was “inactive” throughout. In addition, the Potency entry with Es-2, in the assay on HeLa, in the assay on PA-1, in the assay with Tov-21-G and in the assay on Tov112D was “inactive” throughout. For the same compound, the activity, negative = cell killing in [1] (at 21.2 µM (top of the series), tumour line B) is -20.9%; in assay [1] (at 21.2 µM (top of the series), tumour line D), -18.5%. Moreover, the Potency in assay [1] (tumour line A) was 11.2 µM (active).
Take `NNc1ccccc1`: the call in the assay on MCC-13, with CAOV3, with CASKI, in the assay with Hek293T and in the assay with JEG-3 was inactive. Further, the Potency result in the assay on MCC-26, in the assay on MKL-1, with MKL-2, in the assay on WaGa, in the assay with C33A and with Es-2 was “inactive” in each case. In addition, the Potency result with HeLa, in the assay with OV90, in the assay with PA-1, in the assay on Tov-21-G and in the assay on Tov112D was “inactive” in each case. The activity, negative = cell killing was -3.46% in assay [1] (setting [2]); -1.72% in assay [1] (setting [3]); -20.5% in [1] (at 46 µM (top of the series), tumour line A); 11.9% in assay [1] (at 46.1 µM (top of the series), tumour line C).
With `CC(C)=CC1C(C(=O)OCN2C(=O)C3=C(CCCC3)C2=O)C1(C)C` (stereo not given), the compound was classed as inactive in the assay on MCC-13, in the assay with CASKI and with JEG-3. Moreover, the Potency entry with MCC-26, with MKL-1, in the assay with MKL-2, with UISO, in the assay on WaGa and with C33A was “inactive” each time. The Potency entry in the assay on Es-2, in the assay on HeLa, in the assay on OV90, in the assay with PA-1, in the assay on Tov-21-G and in the assay on Tov112D was “inactive” in each case. The figures for the activity, negative = cell killing in [1] (setting [2]) and in assay [1] (setting [3]) were -18.8% and -12.7%, respectively.
For the compound `COC1CC(=C(c2cccs2)c2cccs2)C[N+](C)(C)C1` (stereo not given), the result in the assay with MCC-13, with CAOV3, in the assay on Hek293T, in the assay on JEG-3 and in the assay on SKOV3 was inactive. The Potency entry with MCC-26, in the assay with C33A, in the assay with Es-2, in the assay on OV90, in the assay on Tov-21-G and in the assay on Tov112D was “inactive” in each case. Also, the Potency with MKL-1 was 21.1 µM (active); in the assay with MKL-2, 7.5 µM (active); in the assay with WaGa it was 11.9 µM (active).
`O=c1c(C2CC(c3ccc(-c4ccc(Br)cc4)cc3)Cc3ccccc32)c(O)sc2ccccc12` (stereo not given): the call in the assay on MCC-13, in the assay on CAOV3, in the assay on CASKI, in the assay with Hek293T and in the assay on SKOV3 was inactive. Further, the Potency entry with MCC-26, with MKL-1, in the assay with MKL-2, in the assay with C33A, in the assay with Es-2 and in the assay with PA-1 was “inactive” in each case. Also, the Potency result with Tov112D was “inactive”.

For the origin of these results see PubChem BioAssay (NCATS).
